From PubChem BioAssay (NCATS)
Results filed as inconclusive are left out. Active and inactive are the calls of the source. Unless noted, calls follow the shape of the dose curve; as a rule, active = well fitted curve in the direction sought with a large enough effect; inconclusive = small, poorly fitted or top-dose-only effect, or another doubt; inactive = no such curve, though single readings can be large; an effect the other way counts as inactive or inconclusive.

Legend:
[1] = AP1 Signaling Pathway (AID 357; active = well fitted curve in either direction with a large enough effect, not every such curve was filed as active;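 also: ME-180 reporter cells stimulated with EGF at its EC50 level; % is scaled to controls: 0 for no effect and ±100 for the full control effect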); settings: ME-180 AP-1-bla reporter, EGF-induced, beta-lactamase ratio, 5 h; at 17.2 µM (top of the series) unless noted
Summary of the method: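 Cells are seeded overnight, exposed to compound titrations and an EC50 level of EGF for 5 hours at 37 °C, then loaded with CCF4 dye for 2.5 hours. Beta-lactamase activity under the AP-1 element is read as a blue/green ratio.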

[2] = target: Cytochrome P450 1A2 (Homo sapiens) (UniProt P05177); assay: p450-cyp1a2 (AID 410; calls by dose curve; also: potency is read from the fitted curve at half-maximal effect;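 as to activity change, negative = inhibition: -100% = full effect of reference inhibitor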)
Summary of the method: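 20nM CYP1A2 with 100uM Luciferin-ME (at Km) in 100mM KPO4; compound preincubated 10 min, NADPH regeneration added, 60 min at room temperature. Luciferin quantified by luminescence after detection reagent; normalized to 57 uM furafylline.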

[3] = Stat Signaling Pathway (AID 446; active = well fitted curve in either direction with a large enough effect, not every such curve was filed as active;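 also: ME-180 cervical cancer cells given 40 pM IL-6 alongside compound; SIE-controlled beta-lactamase reporter measured as 460/530 nm FRET emission ratio; % is scaled to controls: 0 for no effect and ±100 for the full control effect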); settings: ME-180 SIE beta-lactamase reporter, IL-6 stimulated, 5 h; at 17.2 µM (top of the series) unless noted
Summary of the method: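 ME-180 cells carrying a SIE-driven beta-lactamase reporter are stimulated with 40 pM IL-6 for 5 h at 37C in the presence of compound. The 460/530 nm FRET substrate ratio is read after 2.5 h at RT. Data are normalised to 300 pM IL-6 and to 125 nM JAK inhibitor controls.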

[4] = target: Glucocorticoid receptor (Homo sapiens) (UniProt P04150); assay: GR-GFP Redistribution (AID 450;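 active = compounds whose dose series gives a full or clear partial fitted curve of increased nuclear translocation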; also: potency is read from the fitted curve at half-maximal effect)
[5] = target: Glucocorticoid receptor (Homo sapiens) (UniProt P04150); assay: GR-EFC Redistribution (AID 451; calls by dose curve; also: potency is read from the fitted curve at half-maximal effect); settings: CHO-K1 GR-EFC translocation, beta-gal luminescence, 2 h
Summary of the method: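 CHO-K1 cells expressing nuclear EA and GR-ED fragments of b-gal; compounds titrated up to 46 uM final, 2 h at 37 C. GR nuclear translocation read as complemented b-gal luminescence after 1 h RT detection.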

[6] = target: Guanine nucleotide-binding protein G(i) subunit alpha-1 (Homo sapiens) (UniProt P63096); assay: qHTS Assay for Inhibitors of RGS12 GoLoco Motif Activity (Green Fluorophore) (AID 879);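 also: 0% = labeled peptide with Gαi1 and full inhibition = labeled peptide alone without protein; negative values mean loss of peptide binding seen as reduced polarization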
Summary of the method: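 Fluorescence polarization assay: 50 nM Gαi1 with 10 nM FITC-labeled RGS12 GoLoco peptide in 10 mM Tris pH 7.5, 150 mM NaCl, 0.1 mM GDP, 0.05% NP40, 10 min at room temperature with compound.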

[7] = target: Cytochrome P450 3A4 (Homo sapiens) (UniProt P08684); assay: qHTS Assay for Activators of Cytochrome P450 3A4 (AID 885); also: nearly all actives have a fitted effect of over 65% in size
Summary of the method: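 Human CYP3A4 (20 nM) with Luciferin-PPXE at 25 uM (its KM) in 200 mM KPO4; 10 min compound preincubation, then NADPH regeneration and 60 min reaction at RT. Luciferin read by luminescence; normalized to 57 uM ketoconazole full inhibition.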

[8] = target: Muscarinic acetylcholine receptor M1 (Rattus norvegicus) (UniProt P08482); assay: qHTS Assay for Antagonists of Acetylcholine Muscarinic M1 Receptor: Kinetic Measurement of Intracellular Calcium Response (AID 943); also: potency is read from the fitted curve at half-maximal effect; nearly all actives have a fitted effect of over 75% in size
Summary of the method: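 CHO cells expressing rat M1 receptor, Fluo-4 loaded, preincubated 10 min with compound, then stimulated with EC80 carbachol (100 nM final). Kinetic calcium fluorescence over 4 min; response taken as peak over basal signal.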

[9] = target: Muscarinic acetylcholine receptor M1 (Rattus norvegicus) (UniProt P08482); assay: qHTS Assay for Antagonists of Acetylcholine Muscarinic M1 Receptor: Measurement of IP-One Response (AID 944); also: nearly all actives have a fitted effect of over 75% in size
Summary of the method: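 CHO cells stably expressing rat M1, pretreated 10 min with compound, then stimulated 30 min with carbachol at EC80 (200 nM) in LiCl-containing buffer pH 7.4; IP1 accumulation read by HTRF competition (665/620 nm).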

[10] = target: Pyruvate kinase (Leishmania mexicana) (UniProt Q27686); assay: qHTS Validation Assay for Inhibitors of Leishmania Mexicana Pyruvate Kinase (AID 945);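 also: 0% = DMSO only neutral control wells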
Summary of the method: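 Luminescent ATP detection (PKLight) after a 1 h room-temperature reaction of 0.2 nM LmPYK E451W mutant with 0.5 mM PEP and 0.1 mM ADP at pH 7.2. Activity is normalized to DMSO-only control wells.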

[11] = target: Pyruvate kinase PKM (Homo sapiens) (UniProt P14618); assay: qHTS Assay for Activators of Human Muscle Pyruvate Kinase (AID 954; active = well fitted curve in the direction sought with a large enough effect, not every such curve was filed as active;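 also: 0% = uninhibited enzyme and -100% = no enzyme or full thiadiazolimine inhibition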)
Summary of the method: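 Purified human PKM2 (0.1 nM) with 0.5 mM PEP (Km) and 0.1 mM ADP in 50 mM imidazole pH 7.2, KCl, MgCl2, 1 h at room temperature; ATP formed read by coupled luciferase luminescence. Normalized to no-enzyme/110 uM thiadiazolimine inhibition; 0.3 nM enzyme column for activation.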

[12] = target: Alpha-galactosidase A (Homo sapiens) (UniProt P06280); assay: Counterscreen for Glucocerebrosidase Inhibitors: qHTS Assay for Human alpha-Galactosidase at pH 4.5 (AID 992); also: 0% is about no effect
Summary of the method: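 Human enzyme (2 nM) with 80 uM 4-methylumbelliferyl alpha-D-galactopyranoside in 50 mM citric acid, 0.005% Tween-20, pH 4.5, 20 min at room temperature. Compounds 0.7 nM–77 uM; fluorescence Ex 365/Em 440 after pH 10 stop; AC50 from Hill fits.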

[13] = target: alpha-glucosidase (Oryza sativa, rice) (UniProt Q653V4); assay: Counterscreen for Glucocerebrosidase Inhibitors: qHTS Assay for Rice alpha-Glucosidase at pH 5.0 (AID 997);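 also: 0% = full activity with enzyme and -100% = basal without enzyme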
Summary of the method: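 Rice alpha-glucosidase (4 nM final) with 400 uM 4-methylumbelliferyl-alpha-D-glucopyranoside in citrate buffer pH 5.0, 20 min at room temperature, stopped at pH 10; fluorescence 365/440 nm, compounds 0.7 nM–77 uM, AC50 from Hill fits.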

[14] = target: Mitogen-activated protein kinase 10 (Mus musculus) (UniProt Q61831); assay: JNK3 AlphaScreen Assay (AID 530; active = well fitted curve in either direction with a large enough effect, not every such curve was filed as active;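 also: kinase came from lysate of stimulated human HepG2 cells; signal reports phosphorylation of biotinylated GST-cJun 1-79 at Ser73 with 10 µM ATP; % is scaled to controls: 0 for no effect and ±100 for the full control effect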)
Summary of the method: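 Pre-activated (IL-1β/TNFα) JNK3 in HepG2 lysates phosphorylates biotin-GST-cJun(1-79), 10 uM ATP; anti-phospho-cJun(Ser73) AlphaScreen read at room temperature, pH 7.6 Tris buffer. Compounds pre-incubated 15 min as titrations.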

[15] = Confirmation and Secondary Assay for Modulators of Hemoglobin Beta Chain Splicing at IVS2 705 locus (AID 930);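 also: HeLa cells stably expressing the EGFP-705 splicing reporter; GFP fluorescence per well restored by corrected splicing of the IVS2-705 intron in EGFP; % of control where 0% means no effect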
Summary of the method: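 Read-out: total peak GFP fluorescence per well (488 nm excitation, 500-520 nm emission) by laser-scanning cytometry. Cells: HeLa EGFP-705 splicing reporter, 2 days compound exposure in Optimem/2% FCS.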

[16] = target: 3',5'-cyclic-AMP phosphodiesterase 4B (Homo sapiens) (UniProt Q07343); assay: qHTS Assay for Inhibitors of PDE-IV (AID 607; active = well fitted activation curve with a large enough effect in the main read-out, with a control signal flat, not every such curve was filed as active; also: % of control where 0% means no effect)
Summary of the method: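 HEK293 ACTOne cells with CNG channel (1000/well), endogenous PDE4; membrane potential dye, compounds up to 22.9 uM final. Fluorescence Ex 535/Em 590; RO 20-1724 (100 uM final) as reference.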

[17] = target: Cytochrome P450 3A4 (Homo sapiens) (UniProt P08684); assay: qHTS Assay for Inhibitors and Substrates of Cytochrome P450 3A4 (AID 884); also: % is scaled to controls: 0 for no effect and ±100 for the full control effect; nearly all actives have a fitted effect of over 50% in size
Summary of the method: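 20 nM human CYP3A4 with 25 uM Luciferin-PPXE (at KM) in 200 mM KPO4, preincubated 10 min with compound; NADPH regeneration started a 60 min RT reaction. Luciferin detected by luminescence, normalized to 57 uM ketoconazole as full inhibition.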

[18] = qHTS Assay for Identification of Small Molecule Antagonists for NFkB Signaling Pathway (AID 895; active = well fitted inhibition curve with a large enough effect in the signal ratio, with a control signal flat, not every such curve was filed as active; the % refers to the signal ratio; also: % is scaled to controls: 0 for no effect and ±100 for the full control effect)
Summary of the method: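 ME-180 NFkB-bla cells (beta-lactamase under NFkB response element), plated overnight, treated with compound then 10 pM TNF alpha (about EC50) for 5 hrs at 37 C. LiveBLAzer FRET read at 460/530 nm emission, 405 nm excitation.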

[19] = NFAT Signaling Pathway (AID 444; active = well fitted curve in either direction with a large enough effect, not every such curve was filed as active); settings: Jurkat NFAT-bla M1, carbachol, beta-lactamase ratio, 5 h; at 17.2 µM (top of the series) unless noted
Summary of the method: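 Jurkat cells with NFAT-driven β-lactamase reporter and co-expressed M1 receptor, stimulated with carbachol (final 1 uM, ~EC50), compound titration, 5 h at 37 °C. CCF4 loaded 1 h at RT; 460/530 nm ratio gave %activity and AC50.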

[20] = target: Cytochrome P450 2C9 (Homo sapiens) (UniProt P11712); assay: qHTS Assay for Inhibitors and Substrates of Cytochrome P450 2C9 (AID 883); also: % is scaled to controls: 0 for no effect and ±100 for the full control effect; nearly all actives have a fitted effect of over 60% in size
Summary of the method: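 10nM CYP2C9 + 100uM Luciferin-H (=KM), 25mM KPO4; cpd 10 min 37C; NADPH regen, 60 min 37C; stop/detect with P450 Glo-Buffer 20 min; luminescence. Norm. to 57uM sulphaphenazole as full inhibition.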

[21] = target: Cytochrome P450 2C19 (Homo sapiens) (UniProt P33261); assay: qHTS Assay for Inhibitors and Substrates of Cytochrome P450 2C19 (AID 899); also: % is scaled to controls: 0 for no effect and ±100 for the full control effect; nearly all actives have a fitted effect of over 60% in size
Summary of the method: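 Luminescent read-out of luciferin formed from Luciferin-H EGE (10uM, equal to KM). Enzyme 5nM in 50mM KPO4; compound added, 10 min at 37C, then NADPH regenerating system for 60 min at 37C. Full inhibition defined by 57uM ketoconazole.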

Chain of Pyruvate kinase (Leishmania mexicana) (Q27686 2-499 E452W): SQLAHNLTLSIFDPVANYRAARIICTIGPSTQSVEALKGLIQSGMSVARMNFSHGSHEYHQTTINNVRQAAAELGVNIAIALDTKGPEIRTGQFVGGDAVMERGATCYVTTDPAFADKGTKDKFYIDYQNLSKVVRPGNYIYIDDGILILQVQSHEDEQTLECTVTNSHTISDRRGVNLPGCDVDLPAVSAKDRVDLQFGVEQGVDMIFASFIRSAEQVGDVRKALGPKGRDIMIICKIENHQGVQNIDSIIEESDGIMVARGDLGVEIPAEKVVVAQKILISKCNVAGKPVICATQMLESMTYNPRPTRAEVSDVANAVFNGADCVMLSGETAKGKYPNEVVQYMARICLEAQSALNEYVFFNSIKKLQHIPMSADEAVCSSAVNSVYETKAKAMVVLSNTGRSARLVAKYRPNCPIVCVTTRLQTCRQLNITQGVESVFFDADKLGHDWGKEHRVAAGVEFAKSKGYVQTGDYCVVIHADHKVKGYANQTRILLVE
Chain of 3',5'-cyclic-AMP phosphodiesterase 4B (Homo sapiens) (Q07343 whole entry, looked up): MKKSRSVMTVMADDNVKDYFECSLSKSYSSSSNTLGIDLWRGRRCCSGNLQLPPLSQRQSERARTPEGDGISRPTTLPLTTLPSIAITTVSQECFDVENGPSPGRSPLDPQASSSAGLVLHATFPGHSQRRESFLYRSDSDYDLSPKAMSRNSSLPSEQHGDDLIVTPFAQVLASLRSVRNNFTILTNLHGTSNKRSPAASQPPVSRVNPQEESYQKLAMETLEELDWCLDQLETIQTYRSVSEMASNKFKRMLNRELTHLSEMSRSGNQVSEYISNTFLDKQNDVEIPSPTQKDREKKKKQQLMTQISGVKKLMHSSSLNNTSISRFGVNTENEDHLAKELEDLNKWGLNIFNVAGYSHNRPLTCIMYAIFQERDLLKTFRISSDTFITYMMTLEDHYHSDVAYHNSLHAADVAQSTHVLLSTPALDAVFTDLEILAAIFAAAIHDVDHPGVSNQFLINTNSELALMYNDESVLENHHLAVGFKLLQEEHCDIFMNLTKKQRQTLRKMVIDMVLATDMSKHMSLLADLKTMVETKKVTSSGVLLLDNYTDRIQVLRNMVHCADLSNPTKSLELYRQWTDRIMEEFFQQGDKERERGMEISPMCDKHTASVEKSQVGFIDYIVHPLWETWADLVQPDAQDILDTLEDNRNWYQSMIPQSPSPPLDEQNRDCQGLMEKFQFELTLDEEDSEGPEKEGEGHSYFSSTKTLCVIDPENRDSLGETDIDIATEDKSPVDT
Chain of Muscarinic acetylcholine receptor M1 (Rattus norvegicus) (P08482 whole entry, looked up): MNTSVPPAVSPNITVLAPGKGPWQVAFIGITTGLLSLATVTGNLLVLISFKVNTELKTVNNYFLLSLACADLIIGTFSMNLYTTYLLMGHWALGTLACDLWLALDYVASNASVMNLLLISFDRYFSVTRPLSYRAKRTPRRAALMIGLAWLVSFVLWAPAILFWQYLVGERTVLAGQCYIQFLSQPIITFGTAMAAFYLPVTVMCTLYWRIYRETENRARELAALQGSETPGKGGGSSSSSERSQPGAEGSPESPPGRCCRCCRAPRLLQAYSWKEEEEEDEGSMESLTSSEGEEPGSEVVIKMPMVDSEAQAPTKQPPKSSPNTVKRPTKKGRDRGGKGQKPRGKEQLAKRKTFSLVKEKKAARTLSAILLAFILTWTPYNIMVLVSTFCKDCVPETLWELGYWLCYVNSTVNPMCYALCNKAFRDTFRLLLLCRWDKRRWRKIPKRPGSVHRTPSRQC
Chain of Glucocorticoid receptor (Homo sapiens) (P04150 whole entry, looked up, the tested form may be a part): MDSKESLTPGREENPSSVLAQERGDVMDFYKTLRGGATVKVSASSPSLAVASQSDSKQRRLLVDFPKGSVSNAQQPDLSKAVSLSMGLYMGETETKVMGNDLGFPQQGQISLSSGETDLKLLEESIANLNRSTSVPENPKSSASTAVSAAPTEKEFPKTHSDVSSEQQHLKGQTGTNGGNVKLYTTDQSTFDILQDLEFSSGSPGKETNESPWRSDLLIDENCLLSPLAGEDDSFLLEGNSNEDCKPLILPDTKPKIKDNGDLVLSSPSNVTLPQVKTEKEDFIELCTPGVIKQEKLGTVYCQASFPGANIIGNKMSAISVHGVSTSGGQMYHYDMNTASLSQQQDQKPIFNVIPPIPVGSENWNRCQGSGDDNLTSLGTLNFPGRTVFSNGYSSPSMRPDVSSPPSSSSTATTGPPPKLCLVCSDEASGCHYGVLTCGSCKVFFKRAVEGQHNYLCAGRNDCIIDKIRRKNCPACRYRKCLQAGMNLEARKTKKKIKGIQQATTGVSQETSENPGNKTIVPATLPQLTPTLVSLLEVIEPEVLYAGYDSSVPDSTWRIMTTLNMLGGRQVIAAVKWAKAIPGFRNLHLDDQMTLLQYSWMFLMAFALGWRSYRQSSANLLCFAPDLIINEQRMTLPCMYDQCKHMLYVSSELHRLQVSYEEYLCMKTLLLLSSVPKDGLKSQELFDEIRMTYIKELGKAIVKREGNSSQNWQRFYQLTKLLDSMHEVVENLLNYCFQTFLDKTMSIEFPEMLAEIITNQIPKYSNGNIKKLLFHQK
Chain of Pyruvate kinase PKM (Homo sapiens) (P14618 whole entry, looked up): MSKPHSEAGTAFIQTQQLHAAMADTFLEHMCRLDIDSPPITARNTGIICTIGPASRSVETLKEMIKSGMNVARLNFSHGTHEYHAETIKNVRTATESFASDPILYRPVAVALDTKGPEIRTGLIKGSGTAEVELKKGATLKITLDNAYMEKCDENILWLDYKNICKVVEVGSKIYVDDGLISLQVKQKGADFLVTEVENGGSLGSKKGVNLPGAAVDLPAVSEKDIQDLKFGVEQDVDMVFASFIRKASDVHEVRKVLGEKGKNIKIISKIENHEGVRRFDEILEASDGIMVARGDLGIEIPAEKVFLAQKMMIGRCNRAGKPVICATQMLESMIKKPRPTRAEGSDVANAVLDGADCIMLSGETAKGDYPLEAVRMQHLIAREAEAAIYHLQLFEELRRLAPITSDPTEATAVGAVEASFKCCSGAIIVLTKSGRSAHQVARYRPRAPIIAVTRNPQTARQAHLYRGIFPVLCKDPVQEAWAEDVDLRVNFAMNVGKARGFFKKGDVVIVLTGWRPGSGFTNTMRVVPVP
Chain of Cytochrome P450 1A2 (Homo sapiens) (P05177 whole entry, looked up): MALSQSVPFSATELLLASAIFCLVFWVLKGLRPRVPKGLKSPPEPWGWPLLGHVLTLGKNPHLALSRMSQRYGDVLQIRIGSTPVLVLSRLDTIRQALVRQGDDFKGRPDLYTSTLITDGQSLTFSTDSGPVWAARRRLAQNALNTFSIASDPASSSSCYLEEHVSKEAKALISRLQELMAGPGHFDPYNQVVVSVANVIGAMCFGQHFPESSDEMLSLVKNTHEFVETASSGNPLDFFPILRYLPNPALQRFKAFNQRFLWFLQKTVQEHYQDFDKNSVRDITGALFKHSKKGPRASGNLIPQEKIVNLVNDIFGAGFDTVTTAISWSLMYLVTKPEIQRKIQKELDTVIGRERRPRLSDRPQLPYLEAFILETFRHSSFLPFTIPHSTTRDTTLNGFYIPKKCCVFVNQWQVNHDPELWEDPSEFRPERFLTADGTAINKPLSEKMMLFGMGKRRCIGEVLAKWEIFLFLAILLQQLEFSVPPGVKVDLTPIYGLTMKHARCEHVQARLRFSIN
Chain of Alpha-galactosidase A (Homo sapiens) (P06280 whole entry, looked up): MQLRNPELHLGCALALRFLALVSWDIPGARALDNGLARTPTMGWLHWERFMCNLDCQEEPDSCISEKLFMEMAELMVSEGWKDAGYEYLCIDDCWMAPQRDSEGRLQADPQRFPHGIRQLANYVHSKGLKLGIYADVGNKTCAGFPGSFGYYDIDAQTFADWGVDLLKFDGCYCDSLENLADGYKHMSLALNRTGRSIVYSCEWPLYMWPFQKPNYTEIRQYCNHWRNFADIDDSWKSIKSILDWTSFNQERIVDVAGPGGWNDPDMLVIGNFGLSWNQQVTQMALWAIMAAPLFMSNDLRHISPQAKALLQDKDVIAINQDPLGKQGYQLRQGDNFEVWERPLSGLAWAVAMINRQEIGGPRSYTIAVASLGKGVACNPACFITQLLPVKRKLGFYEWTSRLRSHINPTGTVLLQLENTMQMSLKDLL
Chain of Cytochrome P450 3A4 (Homo sapiens) (P08684 whole entry, looked up): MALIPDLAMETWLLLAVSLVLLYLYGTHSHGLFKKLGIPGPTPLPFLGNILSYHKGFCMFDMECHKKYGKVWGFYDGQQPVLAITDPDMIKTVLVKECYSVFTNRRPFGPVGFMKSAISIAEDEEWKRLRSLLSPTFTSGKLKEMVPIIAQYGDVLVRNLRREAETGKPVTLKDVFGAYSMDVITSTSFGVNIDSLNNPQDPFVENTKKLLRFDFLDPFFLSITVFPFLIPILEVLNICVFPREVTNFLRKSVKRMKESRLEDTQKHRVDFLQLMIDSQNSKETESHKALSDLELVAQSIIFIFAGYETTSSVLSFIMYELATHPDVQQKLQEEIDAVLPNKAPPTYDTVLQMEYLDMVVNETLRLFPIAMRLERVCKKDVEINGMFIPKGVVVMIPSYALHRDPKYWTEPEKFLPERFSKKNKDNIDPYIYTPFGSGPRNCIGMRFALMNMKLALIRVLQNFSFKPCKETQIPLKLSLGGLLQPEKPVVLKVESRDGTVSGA
Chain of Guanine nucleotide-binding protein G(i) subunit alpha-1 (Homo sapiens) (P63096 whole entry, looked up): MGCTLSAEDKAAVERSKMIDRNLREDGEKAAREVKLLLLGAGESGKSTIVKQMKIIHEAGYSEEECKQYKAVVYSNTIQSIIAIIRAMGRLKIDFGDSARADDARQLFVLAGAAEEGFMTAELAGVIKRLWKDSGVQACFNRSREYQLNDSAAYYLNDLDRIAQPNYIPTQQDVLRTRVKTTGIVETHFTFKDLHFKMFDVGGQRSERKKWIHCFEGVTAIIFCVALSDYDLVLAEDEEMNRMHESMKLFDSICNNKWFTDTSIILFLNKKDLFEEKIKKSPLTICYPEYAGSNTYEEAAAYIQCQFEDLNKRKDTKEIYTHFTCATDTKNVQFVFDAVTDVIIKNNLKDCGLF

COc1cccc2c1[C@@H]1CN(CCCCn3c(=O)[nH]c4c(sc5ncc(-c6ccccc6)nc54)c3=O)C[C@H]1CO2
active: Potency [2] 31.6 µM | Potency [8] 11.2 µM
inactive: activity change, negative = inhibition [1] 4.55% [at 38 µM] | activity, negative = inhibition [3] 22.8% [at 38 µM] | Potency [4] > 46 µM | Potency [5] > 46 µM | outcome [6] | Potency [7] | Potency [9] | Potency [10] | outcome [11] | outcome [12] | outcome [13]

COCCNc1nc(-c2ccc(N(C)C)cc2)nc2ccccc12
active: Potency [2] 0.631 µM
inactive: activity change, negative = inhibition [1] 26.5% [at 7.69 µM] | activity, negative = inhibition [3] 4.49% [at 7.69 µM] | Potency [4] > 46 µM | Potency [14] | Potency [7] | Potency [15]

Clc1ccc(C(c2ccc(Cl)cc2)n2cc[n+](C[C@@H](OCc3ccc(Cl)cc3Cl)c3ccc(Cl)cc3Cl)c2)cc1
inactive: activity change, negative = inhibition [1] -7.48% [at 38 µM] | Potency [4] > 46 µM | Potency [5] > 46 µM | Potency [14] | Potency [16] | outcome [6] | Potency [10] | outcome [11] | outcome [12] | outcome [13]
active: Potency [2] 31.6 µM

C/C=C1\C(=O)C[C@@H]2[C@@H]3CCC4=CC(=O)CC[C@@]4(C)[C@H]3CC[C@@]12C
inactive: activity change, negative = inhibition [1] 13.9% [at 38 µM] | Potency [2] | activity, negative = inhibition [3] 7.49% [at 38 µM] | Potency [16] | outcome [6] | Potency [17] | Potency [18] | Potency [9] | Potency [10] | outcome [11] | outcome [12] | outcome [13]

COc1cccc(C2/C(=C(/O)c3cnn(-c4ccccc4)c3C)C(=O)C(=O)N2CCN(C)C)c1 (centres undefined)
inactive: activity change, negative = inhibition [1] 3.35% | activity change, negative = inhibition [19] -7.78% | activity, negative = inhibition [3] -11.2% | Potency [4] > 20.6 µM

CC1(NC[C@@H](O)COc2cccc3[nH]ccc23)CCC(C(C)(C)NC(=O)CBr)CC1 (some centres undefined)
inactive: activity change, negative = inhibition [1] 7.03% [at 38 µM] | Potency [2] | activity, negative = inhibition [3] 18.1% [at 38 µM] | Potency [4] > 46 µM | Potency [16] | Potency [20] | Potency [21]
